Results published in ChEMBL document CHEMBL4513216, “Probing the Open Global Health Chemical Diversity Library for Multistage-Active Starting Points for Next-Generation Antimalarials” (ACS Infect Dis, 2020).
Screen size: about 69,000 compounds; about 8,600 (12%) showed an effect of 50% or more. The full list was thinned out, with strong results kept by preference.

system: Plasmodium berghei; experiment: Screen against P. berghei liver stage (PbLuc), transformed with Luciferase, at 10uM; format: functional, HepG2; details: tested at 10 uM

In order of rising INHIBITION:
1. CO[C@H]1CN(Cc2c(C)ccc3ncccc23)CC[C@H]1N  -69.3%
2. CCCc1nnsc1C(=O)N1CCCC1(C)C(=O)N1CCOCC1 (configuration not stated)  -53.1%
3. COCCOCC1CCN(C(=O)c2ccc3[nH]cnc3c2)C1 (configuration not stated)  -24.9%
4. CCOCCN1CCN(CC(=O)N2CCC2)CC1CC (configuration not stated)  -20.2%
5. CCOc1cccc(CNCc2ccc(NC(=O)NC(C)C)cc2)c1  -18%
6. CCCN1CC2(CCN(c3ccc(C(C)=O)cn3)CC2)CC1C(=O)O (configuration not stated)  -12.5%
7. O=C(Nc1ccc(N2CCCC2)nc1)N1CCc2sccc2C1  -11.5%
8. O=C(Nc1ccc(N2CCCCC2)nc1)N1CCc2sccc2C1  -10.8%
9. CCOCCN1CCN(CCC(=O)N2CCCCC2)CC1C (configuration not stated)  -10.1%
10. Cc1ccccc1C(=O)N1C[C@@H]2OCCN(c3ncccn3)[C@@H]2C1  -2.35%
11. O=C(O)c1c[nH]c2cc(NS(=O)(=O)c3ccc(Cl)cc3F)ccc12  -2.19%
12. c1cncc(CN2CCC(c3csc4nccn34)CC2)c1  3.295%
13. Cc1ccc(NC(=O)Nc2c[nH]c(=O)[nH]c2=O)c(Cl)c1  3.77%
14. CC(C)(NC(=O)c1ccc(-c2ccc(F)cc2)s1)C(N)=O  4.12%
15. COCCS(=O)(=O)NC(C)c1ccccc1Br (configuration not stated)  4.34%
16. COc1c(CNCc2ccc(N3CCCC3)nc2)c(C(C)C)nn1C  7.95%
17. CCOCCN1CCN(CC2(O)CCCCC2)CC1  10.6%
18. Cn1c(C2CC2)nc2c1CCN(CCOc1cccc(F)c1)C2  11.9%
19. CCN(CC(=O)NC)S(=O)(=O)c1cnc2c(c1)c(C)nn2C  12.7%
20. O=C1CC(N(C(=O)c2ccc(F)c(F)c2)C2CC2)C(=O)N1 (configuration not stated)  15.3%
21. Cc1ccc(CN2CCC[C@]3(C(=O)O)CN(c4ncccn4)C[C@@H]3C2)o1  15.9%
22. Cc1ccsc1C(=O)N1CCCC(c2[nH]ncc2S(C)(=O)=O)C1 (configuration not stated)  17.4%
23. Cc1cc(CN(C)C(=O)C(c2ccccc2)N2CCSCC2)no1 (configuration not stated)  17.5%
24. CN1C(=O)C2(CCN(S(C)(=O)=O)CC2)c2cc(F)ccc21  17.7%
25. CN1CCN(S(C)(=O)=O)c2ccc(F)cc21  21.8%
26. CCc1cc(OC)c(OC)cc1C(=O)Nc1cccnc1  22.6%
27. O=c1c2ccc(Cl)cc2ncn1CCCN1CCCCC1CO (configuration not stated)  22.9%
28. Cn1ccnc1CN1CCN(Cc2noc(-c3ccccc3)n2)CC1  24.4%
29. O=C(CNCCn1cccn1)NCC1(c2ccccc2)CCOCC1  25.4%
30. CC(C)(C)Nc1c(C2CCN(C(=O)C3CC3)CC2)nc2ccccn12  26.355%
31. Cc1ccc(C)c(NC(=O)Nc2c[nH]c(=O)[nH]c2=O)c1  29.2%
32. COc1cccc(CNCc2ccc(NC(=O)NC(C)C)cc2)c1  29.4%
33. COc1cc(C(=O)N(C2CC2)C2CC(=O)NC2=O)ccc1C (configuration not stated)  31%
34. COC(=O)Cn1c(=O)[nH]c2cn(-c3ccc(F)cc3)c(=O)n21  31%
35. c1cnnc(N[C@@H]2CC[C@@H]3CN(Cc4c[nH]c5ccccc45)C[C@@H]32)c1  31.6%
36. CCOCCN1CCN(CC(=O)N2CCCC2)CC1CC (configuration not stated)  31.9%
37. CN(Cc1ccccn1)C(=O)C(c1ccccc1)N1CCSCC1 (configuration not stated)  33.7%
38. CC(=O)c1ccc(N2CCC3(CC2)CC(=O)N(C)C3)nc1  34.1%
39. CCN(CCC(=O)OC)S(=O)(=O)c1cnc2c(c1)c(C)nn2C  35.1%
40. O=C(c1ccno1)N1CCc2ncnc(-c3ccncc3)c2CC1  35.5%
41. Cc1nn(C)c2ncc(S(=O)(=O)N3CCCC(C(N)=O)C3)cc12 (configuration not stated)  36.5%
42. Cc1nc(N2CCOCC2)nc2c1CCN(Cc1nccn1C)CC2  38.5%
43. Cc1cc2nc(C(C)C)cc(NCCc3cccn3C)n2n1  39.5%
44. CN(C)C(=O)[C@@H]1CCO[C@@H]2CCN(CCOCc3ccccc3)C[C@H]21  43.1%
45. CS(=O)(=O)NC[C@H]1OC[C@@H]2CCN(CCc3ccccc3)C[C@@H]21  43.4%
46. CC(=O)c1ccc(N2CCCC(CO)(CCc3ccccc3)C2)nc1 (configuration not stated)  43.7%
47. CN1CCCC(NC(=O)c2ccc(C(=O)c3cc[nH]c3)cc2)C1 (configuration not stated)  44.2%
48. Cc1nn(C)c2ncc(S(=O)(=O)N3CCCC(C)CC3)cc12 (configuration not stated)  45.1%
49. Cc1nc(C)c2c(n1)CCN(Cc1nccn1C)CC2  45.7%
50. CN1CCN(S(=O)(=O)c2cccc(F)c2)c2ccccc21  46.6%
51. Cc1nc(N2CCCC2)nc2c1CCN(Cc1nccn1C)CC2  46.6%
52. CC(C)N1CCCCC1CCn1cnc2cc(C(F)(F)F)ccc2c1=O (configuration not stated)  47.9%
53. Cc1ccc(C(=O)N(C2CC2)C2CC(=O)NC2=O)cc1F (configuration not stated)  50.3%
54. CN(C)c1nc(N2CCCC2)nc2c1CCN(Cc1nccn1C)CC2  50.3%
55. Cc1ccc(NC(=O)Nc2c[nH]c(=O)[nH]c2=O)c(C)c1  50.8%
56. CCN(CC(=O)N(C)C)S(=O)(=O)c1cnc2c(c1)c(C)nn2C  51.1%
57. O=c1c2ccc(C(F)(F)F)cc2ncn1CCCN1CCCCC1CO (configuration not stated)  56.6%
58. CCCN(CC(=O)OC)S(=O)(=O)c1cnc2c(c1)c(C)nn2C  57.6%
59. COc1cc(CNCc2ccc(NC(=O)NC(C)C)cc2)cc(OC)c1  60%
60. CN(Cc1cscn1)C(=O)C(c1ccccc1)N1CCSCC1 (configuration not stated)  60.3%
61. CN1CCN(S(=O)(=O)c2cccc(C#N)c2)c2ccc(F)cc21  62.4%
62. O=C(Nc1ccc(N2CCCC2)nc1)N1CCc2ccccc2C1  63.5%
63. CCOCCN1CCN(CCC(=O)N2CCCCC2)CC1  64.1%
64. CCOCCN1CCN(CC(=O)N2CCCC2)CC1C (configuration not stated)  66.5%
65. CC(=O)c1ccc(N2CCCC(CO)(CCOc3ccccc3)C2)nc1 (configuration not stated)  70.1%
66. Cc1nc(-c2ccccc2)nc2c1CCN(Cc1nccn1C)CC2  75.6%
67. CC(=O)c1ccc(N2CCC(CO)(CCOc3ccccc3)CC2)nc1  95.1%
